Records with an inconclusive call do not appear. Active and inactive are the calls of the source. Rule for the calls: active = hit-call score of the fitted dose curve at least 0.9, where 1 is the maximum; inconclusive = response in the unintended direction; inactive = score below 0.9.
Experiments:
[1] = TOX21_p53_BLA_p2_viability: Viability Assessment in the Tox21 HCT-116 p53 Agonism Beta-lactamase Assay, Phase 2 (AID 2283591);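 note: compound exposure lasted 16 h at 37 °C; actives lower the ATP signal meaning cytotoxicity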
Summary of the method: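 HCT-116 p53-bla cells (4000/well) rested 5 h at 37C, then received compounds in DMSO (217-fold dilution) for 16 h at 37C, 5% CO2. After the CCF4 read, CellTiter-Glo was added; ATP luminescence was read after 30 min at room temperature.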

[2] = biological target: Cellular tumor antigen p53 (Homo sapiens) (UniProt P04637); experiment: TOX21_p53_BLA_p2_ratio: Tox21 HCT-116 p53 Agonism Beta-lactamase Assay, Ratio, Phase 2 (AID 2283592)
Cellular tumor antigen p53 (Homo sapiens), sequence (P04637 whole entry, looked up): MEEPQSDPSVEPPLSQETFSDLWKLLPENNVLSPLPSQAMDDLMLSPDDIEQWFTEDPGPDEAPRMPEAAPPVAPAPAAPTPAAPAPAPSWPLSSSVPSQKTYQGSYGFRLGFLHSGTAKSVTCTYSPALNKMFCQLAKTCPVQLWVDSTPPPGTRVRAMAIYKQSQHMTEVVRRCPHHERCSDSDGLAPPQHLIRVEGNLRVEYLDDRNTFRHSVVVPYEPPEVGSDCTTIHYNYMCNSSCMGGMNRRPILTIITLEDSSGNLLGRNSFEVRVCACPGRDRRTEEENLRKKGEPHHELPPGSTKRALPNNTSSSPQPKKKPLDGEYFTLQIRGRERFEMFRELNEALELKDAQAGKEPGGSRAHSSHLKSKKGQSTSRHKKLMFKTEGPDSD
Summary of the method: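 Ratio endpoint: beta-lactamase cleavage of CCF4-AM, blue (460 nm) over green (530 nm). HCT116 reporter line; 16 h treatment, 37C; substrate 2 h RT.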

[3] = TOX21_p53_BLA_p3_viability: Viability Assessment in the Tox21 HCT-116 p53 Agonism Beta-lactamase Assay, Phase 3 (AID 2283593);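 note: cells exposed to compound for 16 h before reading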
Summary of the method: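 HCT-116 cells (4000/well) rested 5 h at 37C, then got DMSO compounds by pin tool (217-fold dilution) for 16 h at 37C, 5% CO2. After the bla read, CellTiter-Glo was added and luminescence read at 30 min, room temperature.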

[4] = biological target: Cellular tumor antigen p53 (Homo sapiens) (UniProt P04637); experiment: TOX21_p53_BLA_p3_ratio: Tox21 HCT-116 p53 Agonism Beta-lactamase Assay, Ratio, Phase 3 (AID 2283596)
Summary of the method: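 Cells were seeded at 4000/well, rested 5 h at 37C, then dosed with DMSO compound solutions (217-fold dilution) for 16 h. CCF4-AM substrate was loaded for 2 h at room temperature, and the 460/530 nm emission ratio was fitted for gain of signal versus DMSO.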

[5] = TOX21_p53_BLA_p4_viability: Viability Assessment in the Tox21 HCT-116 p53 Agonism Beta-lactamase Assay, Phase 4 (AID 2283597);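 note: hits lower the luminescence signal meaning cytotoxicity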
Summary of the method: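 Cytotoxicity was inferred from loss of CellTiter-Glo luminescence. HCT116 cells had been dosed with compounds after 5 h plating, incubated 16 h at 37C and 5% CO2, and exposed to the CCF4-AM substrate for 2 h.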

[6] = biological target: Cellular tumor antigen p53 (Homo sapiens) (UniProt P04637); experiment: TOX21_p53_BLA_p5_ratio: Tox21 HCT-116 p53 Agonism Beta-lactamase Assay, Ratio, Phase 5 (AID 2283599)
Summary of the method: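 HCT-116 cells carrying a p53-inducible beta-lactamase reporter were seeded at 4000 cells/well and dosed after 5 h with compound in DMSO (217-fold dilution). After 16 h at 37C, CCF4-AM substrate was added for 2 h, and the 460/530 nm emission ratio was scored as gain-of-signal versus DMSO.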

[7] = TOX21_p53_BLA_p5_viability: Viability Assessment in the Tox21 HCT-116 p53 Agonism Beta-lactamase Assay, Phase 5 (AID 2283600)
Summary of the method: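 Luciferase-coupled ATP quantitation of cells treated for 16 h (37C, 5% CO2) with test chemicals delivered in DMSO via a 217-fold dilution; 4000 cells/well; reagent incubated 30 min at room temperature before luminescence reading.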

[8] = biological target: Cellular tumor antigen p53 (Homo sapiens) (UniProt P04637); experiment: TOX21_p53_BLA_p4_ratio: Tox21 HCT-116 p53 Agonism Beta-lactamase Assay, Ratio, Phase 4 (AID 2283601)
Summary of the method: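 HCT116 cells carrying an inducible beta-lactamase reporter were plated at 4000 cells/well, rested 5 h, then exposed to compounds in DMSO (217-fold dilution) for 16 h at 37C. CCF4-AM substrate was loaded 2 h at room temperature; 460/530 nm emission ratio scored gain-of-signal versus DMSO.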

SMILES	outcome [1]	outcome [2]	outcome [3]	outcome [4]	AC50 [5]	outcome [6]	outcome [7]	AC50 [8]	AC50 [1]	AC50 [6]	AC50 [7]	outcome [8]	outcome [5]	AC50 [2]	AC50 [3]	AC50 [4]
OCCN1CCN(CCCN2c3ccccc3Sc3ccc(C(F)(F)F)cc32)CC1	inactive	inactive	inactive	inactive	33.5 µM (active)	inactive	inactive	40.9 µM (active)	–	–	–	–	–	–	–	–
C=CC[C@@H]1/C=C(\C)C[C@H](C)C[C@H](OC)[C@H]2O[C@@](O)(C(=O)C(=O)N3CCCC[C@H]3C(=O)O[C@H](/C(C)=C/[C@@H]3CC[C@@H](O)[C@H](OC)C3)[C@H](C)[C@@H](O)CC1=O)[C@H](C)C[C@@H]2OC	–	inactive	inactive	inactive	35.9 µM (active)	–	–	–	36.5 µM (active)	36.8 µM (active)	40.5 µM (active)	inactive	–	–	–	–
CCCOc1ccc(C(=O)OCCN(CC)CC)cc1N	inactive	inactive	inactive	inactive	–	inactive	inactive	–	–	–	–	inactive	inactive	–	–	–
Oc1ccc(Cl)c2cccnc12	inactive	inactive	inactive	inactive	–	inactive	inactive	–	–	–	–	inactive	inactive	–	–	–
COc1cccc2c1C(=O)c1c(O)c3c(c(O)c1C2=O)C[C@@](O)(C(=O)CO)C[C@@H]3O[C@H]1C[C@H](N)[C@H](O[C@@H]2CCCCO2)[C@H](C)O1	–	–	–	–	7.64 µM (active)	–	inactive	7.58 µM (active)	7.4 µM (active)	7.29 µM (active)	–	–	–	6.79 µM (active)	7.5 µM (active)	7.49 µM (active)
Cc1ccc(-n2nc(C(C)(C)C)cc2NC(=O)Nc2ccc(OCCN3CCOCC3)c3ccccc23)cc1	inactive	inactive	inactive	inactive	–	inactive	inactive	–	–	–	–	inactive	inactive	–	–	–
Cc1cc(-c2ccc(N=Nc3cc(S(=O)(=O)O)c4ccccc4c3N)c(C)c2)ccc1N=Nc1cc(S(=O)(=O)O)c2ccccc2c1N	inactive	–	inactive	–	–	inactive	inactive	–	–	–	–	inactive	inactive	6.5 µM (active)	–	12.6 µM (active)
c1ccc(-c2ccc(C(c3ccccc3)n3ccnc3)cc2)cc1 (stereo not drawn)	inactive	–	inactive	–	38.2 µM (active)	–	inactive	34.1 µM (active)	–	36.5 µM (active)	–	–	–	35.9 µM (active)	–	39.5 µM (active)
Cc1cc(/C=C/c2ccc3cc(N(C)C)ccc3[n+]2C)c(C)n1-c1ccccc1	–	–	inactive	–	16.6 µM (active)	–	inactive	20.1 µM (active)	16.7 µM (active)	15.8 µM (active)	–	–	–	13.4 µM (active)	–	16.1 µM (active)
CC(C)(C)C(=O)O	inactive	inactive	inactive	inactive	–	inactive	inactive	–	–	–	–	inactive	inactive	–	–	–
Nc1ccc(C(=O)Nc2ccccc2N)cc1	inactive	–	inactive	–	20.9 µM (active)	inactive	inactive	–	–	–	–	inactive	–	12.6 µM (active)	–	21.1 µM (active)
Cc1c(Cl)cccc1Nc1ccccc1C(=O)O	–	–	–	–	10.2 µM (active)	–	inactive	17.7 µM (active)	5.79 µM (active)	21.6 µM (active)	–	–	–	19.4 µM (active)	23 µM (active)	21.1 µM (active)
Cc1cc(CC(C)CC(C)(C)C)n(O)c(=O)c1 (stereo not drawn) (tested in a mixture with another compound)	inactive	inactive	–	inactive	34.1 µM (active)	–	–	33 µM (active)	–	36.1 µM (active)	41.8 µM (active)	–	–	–	43.5 µM (active)	–
CCOc1ccc(Cc2nccc3cc(OCC)c(OCC)cc23)cc1OCC	inactive	inactive	inactive	inactive	–	inactive	inactive	–	–	–	–	inactive	inactive	–	–	–
CCCCCCCCCCCCCCCCOCCOCCOCCOCCOCCOCCOCCOCCOCCOCCOCCOCCOCCOCCOCCOCCOCCOCCOCCOCCO	–	–	–	–	34.5 µM (active)	–	–	43.5 µM (active)	30.1 µM (active)	41.4 µM (active)	33.3 µM (active)	–	–	29.5 µM (active)	6.03 µM (active)	11.7 µM (active)
NCCOCCN	inactive	inactive	inactive	inactive	–	inactive	inactive	–	–	–	–	inactive	inactive	–	–	–

SMILES	outcome [1]	outcome [2]	outcome [3]	outcome [4]	AC50 [5]	outcome [6]	outcome [7]	AC50 [8]	AC50 [1]	AC50 [6]	AC50 [7]	outcome [8]	outcome [5]	AC50 [2]	AC50 [3]	AC50 [4]
Cc1cc(N)c2ccccc2[n+]1CCCCCCCCCC[n+]1c(C)cc(N)c2ccccc21	inactive	inactive	inactive	inactive	–	inactive	inactive	–	–	–	–	inactive	inactive	–	–	–
CCCCCCCCNC(C)C(O)c1ccc(SC(C)C)cc1 (stereo not drawn)	–	–	–	–	18.3 µM (active)	–	–	33.9 µM (active)	22.4 µM (active)	23.9 µM (active)	19 µM (active)	–	–	35.8 µM (active)	15.2 µM (active)	18.7 µM (active)
O=C(NOC[C@H](O)CO)c1ccc(F)c(F)c1Nc1ccc(I)cc1F	inactive	inactive	inactive	inactive	–	inactive	inactive	–	–	–	–	inactive	inactive	–	–	–
CCCCCCCCS(=O)C(C)Cc1ccc2c(c1)OCO2 (stereo not drawn)	–	–	inactive	–	74.7 µM (active)	–	–	88.7 µM (active)	78.9 µM (active)	86.8 µM (active)	58.2 µM (active)	–	–	39.3 µM (active)	–	90.9 µM (active)
CCCCCCCCCCCCCCCC(=O)O[C@@H]1[C@@H](O)[C@@H](O)[C@@H]([C@H](NC(=O)[C@@H]2C[C@@H](CCC)CN2C)[C@H](C)Cl)O[C@@H]1SC	inactive	inactive	inactive	inactive	–	inactive	inactive	–	–	–	–	inactive	inactive	–	–	–
COc1ccc(S(=O)(=O)Nc2nnc(CC(C)C)s2)cc1	inactive	inactive	inactive	inactive	–	inactive	inactive	–	–	–	–	inactive	inactive	–	–	–
CC[C@H](C)[C@H]1O[C@]2(CC[C@@H]1C)C[C@@H]1C[C@@H](C/C=C(\C)[C@@H](O[C@H]3C[C@H](OC)[C@@H](O[C@H]4C[C@H](OC)[C@@H](O)[C@H](C)O4)[C@H](C)O3)[C@@H](C)/C=C/C=C3\CO[C@@H]4[C@H](O)C(C)=C[C@@H](C(=O)O1)[C@]34O)O2	–	–	–	–	6.4 µM (active)	–	–	9.63 µM (active)	5.51 µM (active)	8.8 µM (active)	7.23 µM (active)	–	–	17.6 µM (active)	6.87 µM (active)	14.5 µM (active)
O=C1C(=O)c2ccccc2C(O)=C1C1CCC(c2ccc(Cl)cc2)CC1 (stereo not drawn)	inactive	–	inactive	–	–	–	inactive	–	–	10.3 µM (active)	–	inactive	inactive	10.3 µM (active)	–	1.61 µM (active)
COc1cc(NS(C)(=O)=O)ccc1Nc1c2ccccc2nc2ccccc12	–	–	–	–	25.6 µM (active)	–	–	1.36 µM (active)	12.8 µM (active)	22.1 µM (active)	33.6 µM (active)	–	–	7.65 µM (active)	15.1 µM (active)	8.11 µM (active)
CCC(CC)(CC(=O)Nc1cccc(/C=C/c2nc(C3CCC3)cs2)c1)C(=O)O	inactive	inactive	inactive	inactive	–	inactive	inactive	–	–	–	–	inactive	inactive	–	–	–
N#CCc1cccc(C(F)(F)F)c1	inactive	inactive	inactive	inactive	–	inactive	inactive	–	–	–	–	inactive	inactive	–	–	–
N#CC(c1ccc(Cl)cc1)c1c(Cl)cc(-n2ncc(=O)[nH]c2=O)cc1Cl (stereo not drawn)	inactive	–	–	–	31.4 µM (active)	–	inactive	22.1 µM (active)	–	22.1 µM (active)	–	–	–	19.6 µM (active)	32.2 µM (active)	20.3 µM (active)
C[C@]12O[C@H](C[C@]1(O)CO)n1c3ccccc3c3c4c(c5c6ccccc6n2c5c31)CNC4=O	–	–	–	–	2.24 µM (active)	–	inactive	0.0528 µM (active)	1.06 µM (active)	0.0787 µM (active)	–	–	–	0.0434 µM (active)	1.13 µM (active)	0.0715 µM (active)
Nc1c2c(nc3c1CCC3)CCCC2	inactive	inactive	inactive	inactive	–	inactive	inactive	–	–	–	–	inactive	inactive	–	–	–
Nc1ccc(N)c2ccccc12	–	–	–	inactive	46 µM (active)	–	–	13.5 µM (active)	46 µM (active)	86 µM (active)	46 µM (active)	–	–	16.5 µM (active)	3.49 µM (active)	–
